In PubChem BioAssay AID1903 (Southern Research Specialized Biocontainment Screening …, 2009):
Screen size: about 310,000 compounds; about 1,200 (0.39%) were called active. How the calls were made is not given here. Not all results are given here. Entries with a potency or affinity are not part of this list.

These compounds were tested against Large T antigen (Simian virus 40) (UniProt P03070) (assay: TAg ATPase/helicase activity blockers – biochemical (AID 1903)). Details: SV40 large T antigen ATPase/helicase inhibition assay; at 20 µM; stronger effect = higher value.
Chain of Large T antigen (Simian virus 40) (P03070 whole entry, looked up): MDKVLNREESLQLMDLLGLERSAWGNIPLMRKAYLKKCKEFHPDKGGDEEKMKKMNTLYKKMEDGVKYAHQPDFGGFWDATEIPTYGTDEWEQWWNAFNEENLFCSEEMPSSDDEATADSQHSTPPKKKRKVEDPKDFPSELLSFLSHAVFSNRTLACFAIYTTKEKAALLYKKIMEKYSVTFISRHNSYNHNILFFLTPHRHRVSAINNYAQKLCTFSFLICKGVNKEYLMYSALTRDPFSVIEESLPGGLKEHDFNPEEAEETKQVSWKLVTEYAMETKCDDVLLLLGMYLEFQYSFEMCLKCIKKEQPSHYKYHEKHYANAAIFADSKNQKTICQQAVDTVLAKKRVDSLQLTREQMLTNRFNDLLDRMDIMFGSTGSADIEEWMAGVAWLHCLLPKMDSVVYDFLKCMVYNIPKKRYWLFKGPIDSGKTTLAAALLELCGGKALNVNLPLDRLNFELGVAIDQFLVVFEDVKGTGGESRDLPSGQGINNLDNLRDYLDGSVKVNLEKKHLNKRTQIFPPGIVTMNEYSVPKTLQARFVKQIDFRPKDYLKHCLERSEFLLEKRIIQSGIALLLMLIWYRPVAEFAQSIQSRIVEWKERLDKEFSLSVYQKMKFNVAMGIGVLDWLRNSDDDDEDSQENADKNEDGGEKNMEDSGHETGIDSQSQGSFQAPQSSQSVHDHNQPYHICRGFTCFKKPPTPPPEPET

inhibition, inactive:
O=C1Nc2ccc(Br)cc2C1(O)c1ccc(F)cc1 (stereo unspecified) 5.56%, COc1ccc(F)cc1C(=O)C1CCCN(Cc2c(C)n(C)n(-c3ccccc3)c2=O)C1 (stereo unspecified) 25.2%, COc1ccc(C(=O)NC2CCCCC2)cc1S(=O)(=O)N1CCOCC1 1.05%, CC(OC(=O)c1cccc(Cl)c1)C(=O)NC1CCCCC1C (stereo unspecified) 27.1%, Nc1nnc(SCC(=O)N2CCCCC2)s1 -7.45%, COc1ccc(-n2nc3cc(C)c(N)cc3n2)cc1Cl -6.4%, O=C(CN(Cc1ccccc1)C(=O)c1csnn1)NCc1ccccc1 7.5%, Cc1nc2ccc(NC(=O)c3ccc(Cl)c([N+](=O)[O-])c3)cc2s1 6.3%, Cc1nc2ccc(NC(=O)c3ccc([N+](=O)[O-])cc3[N+](=O)[O-])cc2s1 8.68%, CCOc1ccc(C(Nc2cccnc2)c2cc(Cl)c3cccnc3c2O)cc1 (stereo unspecified) 15.7%, COc1ccccc1C(NC(C)=O)c1cc(Cl)c2cccnc2c1O (stereo unspecified) 3.72%, CCOC(=O)C1(Cc2ccccc2C)CCCN(S(=O)(=O)CC)C1 (stereo unspecified) 6.84%, Cc1ccc(C)c(S(=O)(=O)Nc2ccc(C(N)=O)cc2)c1 20.6%, Cc1cc(C)c(S(=O)(=O)Nc2ccc(O)cc2)cc1C 48.1%, Cc1cc(C)c(C)c(S(=O)(=O)Nc2ccc(O)cc2)c1C 30.2%, Cc1cc(C)c(S(=O)(=O)Nc2ccc(O)cc2)c(C)c1 29.1%, COCCOc1cc(N(CC(=O)N(C)C)S(=O)(=O)c2ccccc2)c(Cl)cc1Cl -5.2%, Cc1cc(C)c2c(=O)[nH]n(C3CCOC(C)(C)C3)c2n1 (stereo unspecified) 13.4%, O=C(Nc1ccccc1C(=O)Nc1nnc(C(F)(F)F)s1)c1ccccc1Cl 10.1%, CNC(=O)c1cc(S(=O)(=O)NCc2ccncc2)ccc1OC 11.8%, COc1ccccc1S(=O)(=O)CC(O)COc1ccc(F)cc1Cl (stereo unspecified) 4.29%, COc1ccc(/C=C/C(=O)C2CC2)cc1COc1c(C)cccc1C 7.52%, COC(=O)CC1SC(=O)NC1=Nc1ccc(OC)cc1 (stereo unspecified) 3.46%, COC(=O)CC1SC(=O)NC1=Nc1ccc(C)cc1 (stereo unspecified) 0.63%, Cc1cc(S(=O)(=O)NCc2ccccc2)ccc1OCC(=O)NCc1cccnc1 8.52%, O=C(COc1ccccc1Br)Nc1ccc2c(c1)OCCCO2 8.78%, COc1ccc(N2C(=O)CC(Sc3n[nH]c(-c4ccc(C)cc4)n3)C2=O)cc1 (stereo unspecified) 28.9%, CCOc1ccc(N2C(=O)CC(Sc3n[nH]c(-c4ccccc4)n3)C2=O)cc1 (stereo unspecified) 33.8%, Cc1nc2ccccc2n1CC(=O)NCCN1CCOCC1 21.1%, CCCCn1c(N)c(N(CCOC)C(=O)COC(=O)CSc2cc(C)c3ccccc3n2)c(=O)[nH]c1=O 11.3%, c1ccc(Nc2nc(NCC3CCCO3)c3ccccc3n2)cc1 (stereo unspecified) 5.53%, OCCNc1nc(Nc2ccccc2)nc2ccccc12 1.4%, Oc1ccccc1Nc1nc(NCC2CCCO2)c2ccccc2n1 (stereo unspecified) 31.9%, OCCNc1nc(Nc2ccc(Br)cc2)nc2ccccc12 2.29%, CC(C)CSc1nc2ccccc2[nH]1 4.9%, CC(NC(=O)c1cccnc1)C(=O)N1CCCCC1 (stereo unspecified) 11.9%, CC1CC1c1ccc(/C=C(\C#N)C(=O)Nc2ccccc2Cl)o1 (stereo unspecified) 19.3%, O=C(Cn1c(O)c(/C=C2\C=Nc3ccc(Br)cc32)sc1=O)N1CCCC1 2.37%, O=C(Nc1ccccc1F)c1ccc(CN2CCc3ccccc3C2)cc1 -1.04%, CC(C)c1cccc(C(C)C)c1NC(=O)CN1C(=O)NC2(CCCC2)C1=O 1.52%, c1cc(C(c2nnnn2C2CCCC2)N2CCOCC2)ccn1 (stereo unspecified) 4.22%, CC(C)(C)n1nnnc1C(c1ccncc1)N1CCCCCC1 (stereo unspecified) 17.8%, CCC(C)(C)n1nnnc1C(c1ccc2ncccc2c1)N1CCCCCC1 (stereo unspecified) 3.78%, CC(C)(C)n1nnnc1C(c1cccnc1)N1CCN(c2ccccc2)CC1 (stereo unspecified) 3.3%, CCC(C)(C)n1nnnc1C(c1ccc2ncccc2c1)N1CCN(c2nc3ccccc3s2)CC1 (stereo unspecified) 9.88%, c1ccc(C(c2nnnn2C2CCCC2)N2CCN(c3ccccc3)CC2)cc1 (stereo unspecified) 11.2%, c1ccc(C(c2ccccc2)N2CCN(C(c3ccccn3)c3nnnn3C3CCCC3)CC2)cc1 (stereo unspecified) -0.29%, c1ccc(C(c2nnnn2C2CCCC2)N2CCCCCC2)nc1 (stereo unspecified) 4.88%, Cc1nn(CC(=O)N/N=C/c2cccs2)c(C)c1[N+](=O)[O-] 11.7%, O=C(Nc1ccc(N2CCN(C(=O)c3ccccc3F)CC2)cc1)c1ncn[nH]1 8.25%, Cc1ccc2nc(Cl)c(/C=N/NC(=O)CN3CCOCC3)cc2c1 11.5%, COc1ccc(C(Nc2ccccn2)c2c(NC(=O)c3ccco3)sc(C)c2C)cc1 (stereo unspecified) 14.4%, Cc1cc(C)n(CC(=O)NC2CCCc3c2cnn3-c2ccc(C)c(C)c2)n1 (stereo unspecified) 2.04%, CC(C)C(CCN1C(=O)c2ccccc2C1=O)c1ccco1 (stereo unspecified) 16.2%, CCCN(C(=O)CCSc1ccc(F)cc1)c1c(N)n(Cc2ccccc2)c(=O)[nH]c1=O 5.85%, CCCCCCC(=O)Nc1nnc(CC)s1 4.74%, COc1ccc(CC(=O)N/N=C/c2sccc2C)cc1 4.71%, O=C(Nc1cccc2ccccc12)N1CC=CCC1 5.64%, CCOc1ccc(C(=O)NC(=S)Nc2ncccc2C)cc1[N+](=O)[O-] 5.78%, COc1ccc(-c2noc(N3CCCC(C(=O)Nc4ccc(F)cc4F)C3)n2)cc1 (stereo unspecified) 5.72%, CC1=NN(c2ccc(C)cc2)C(=O)/C1=C\c1ccc(Br)s1 -1.11%, O=C1N/C(=C/c2ccc(Br)s2)C(=O)N1c1ccccc1 8.81%, Cc1ccc(S(=O)(=O)N2CCCCC2)cc1C(=O)NC1CC(C)(C)NC(C)(C)C1 13.5%, COC(=O)C1=C(O)/C(=C\c2ccc(OCC(=O)Nc3ccccc3)cc2)N=C1C 4.47%, CCOC(=O)C1=C(O)/C(=C/c2cc(OC)c(OC)c(OC)c2)N=C1C 3.44%, COC(=O)C1=C(O)/C(=C\c2ccc(OCC(=O)Nc3ccccc3OC)cc2)N=C1C -3.54%, COC(=O)C1=C(O)/C(=C\c2sccc2C)N=C1C 10.2%, CCOC(=O)C1=C(O)/C(=C\c2ccc(OC)c(OC)c2)N=C1C 4.98%, COC(=O)C1=C(O)/C(=C\c2ccc(OCC(=O)Nc3ccc(OC)cc3)cc2)N=C1C 7.17%, C=CCc1cccc(CNc2nc3ccccc3n2CCN2CCOCC2)c1O -5.32%, O=C(/C=C/c1cccc(Br)c1)NC1CCN(Cc2ccccc2)CC1 7.35%, Oc1ccccc1N=Cc1sc2ccccc2c1Cl 19.7%, CSc1ccccc1NC(=O)CSc1nncs1 14.5%, CN(C(=O)C1CCCO1)c1nnc(-c2ccccn2)s1 (stereo unspecified) 8.98%, CCc1ccc(NC(=O)CC2NCCNC2=O)cc1 (stereo unspecified) 8.15%, Cc1ccc(NC(=O)CC2NCCNC2=O)cc1 (stereo unspecified) 5.94%, O=C(CN1CCCC1)Nc1ccc(F)cc1 -4.88%, CN1CC(=O)N(CC(=O)Nc2ccc(N(C)C)cc2)c2ccccc2C1=O 37.1%, CN(C)c1ccc(NC(=O)CN2C(=O)CC(c3ccccc3)=Nc3ccccc32)cc1 47%, CC(=O)c1ccc(NC(=O)Cn2nc(C)c([N+](=O)[O-])c2C)cc1 4.55%, Cc1nn(CC(=O)Nc2ccc(S(=O)(=O)N(C)C)cc2)c(C)c1[N+](=O)[O-] 10.9%, CCN(CC)c1ccc(NC(=O)CN2CCN(CC(=O)Nc3ccc(F)cc3)CC2)cc1 26.9%, CC12CCC(c3n[nH]c(=S)nc31)C2(C)C (stereo unspecified) 24.4%, Cc1ccc(SCC(=O)OCC(=O)NC2CCCCCC2)cc1 12.4%, O=C(CNC(=O)C12CC3CC(CC(C3)C1)C2)NC1=NCCS1 14.4%, Cn1ccc(C(=O)Oc2ccc(C(=O)Nc3ccc(F)cc3F)cc2)n1 1.18%, O=C(COC(=O)c1ccc(Cl)nc1)NCCNC(=O)COC(=O)c1ccc(Cl)nc1 14.5%, CC(=O)C1=C(O)C(=O)N(c2ccc(O)cc2)C1c1ccc(C)cc1 (stereo unspecified) 23.3%, Cn1cc(C(=O)Nc2ccc(F)c(Cl)c2)cn1 8.31%, COc1cccc(S(=O)(=O)Nc2ccc(C(=O)N3CCCCCC3)cc2)c1 -1.76%, COc1ccc(CN2CCN(C(=O)CC(C)C)CC2)c2ccccc12 0.53%, C/C(=C\C(=O)c1ncc(C(F)(F)F)cc1Cl)N(C)C 9.23%, Cn1cc(CN2CCC(n3nccc3NC(=O)Cc3ccccc3)CC2)cn1 2.67%, O=C(NC(NCC1CCCO1)C(Cl)(Cl)Cl)c1cccc2ccccc12 (stereo unspecified) 2.66%, NC(=O)c1cc(-c2ccccc2)sc1NC(=O)CN1CCCCC1 25.6%, CCc1cccc(N(C(=O)c2csnn2)C(C(=O)NC(C)(C)C)c2ccncc2)c1 (stereo unspecified) 14.2%
